The record followed here is PubChem BioAssay.

Structures are written as SMILES. Unmarked numbers belong to inactive results. The source made the active and inactive calls. Rule as the data show it, unless noted: active = inhibition above about 42%; inactive = the rest.

The nature of assay [1]: StAR promoter reporter inhibitors, counter-screen for LRH-1 inverse agonist project, cell-based, luminescence, high throughput (AID 651611; in the data active = inhibition above about 28%). The settings on record: StAR promoter luciferase reporter counterscreen, at 3.6 µM, active compounds read high. (In general: A counterscreen serves to expose hits that act by an unwanted route or on another target.)
The target of assay [2] is Nuclear receptor subfamily 5 group A member 2 (Homo sapiens) (UniProt O00482). Description: NR5A2 activity suppression in reporter cells – cell-based, luminescence, confirmation (AID 651613).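 Also: HEK293T cells co-transfected with LRH-1 and StAR promoter luciferase reporter; 0% = vehicle wells and 100% = parental cells lacking receptor.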 The settings on record: cell-based LRH-1 luciferase reporter, inverse agonism; at 3.6 µM; active compounds read high. A general note: A reporter such as luciferase makes a cellular process visible.

In assay [3] the target is Steroidogenic factor 1 (Homo sapiens) (UniProt Q13285). As to the kind of experiment: inverse agonism at SF1 nuclear receptor – cell-based, luminescence, high throughput, counter-screen for LRH-1 inverse agonist project (AID 651614; in the data active = inhibition above about 44%;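 also: cells cotransfected with StAR promoter reporter and SF1 expression vector; 0% = vehicle on cells with receptor and 100% = vehicle on cells lacking receptor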). The note with it: cell-based SF1 luciferase reporter, at 3.6 µM, active compounds read high.
The nature of assay [4]: compounds suppressing VP16-driven luciferase signal – cell-based, luminescence, high throughput, counter-screen for LRH-1 inverse agonist project (AID 651615; in the data active = inhibition above about 33%). The settings on record: Gal4-VP16 luciferase reporter cells, at 3.6 µM, active compounds read high.

One may read the inhibition as the change of the read-out against control, counted positive when it falls.

Sequence of Steroidogenic factor 1 (Homo sapiens) (Q13285 whole entry, looked up, the tested form may be a part): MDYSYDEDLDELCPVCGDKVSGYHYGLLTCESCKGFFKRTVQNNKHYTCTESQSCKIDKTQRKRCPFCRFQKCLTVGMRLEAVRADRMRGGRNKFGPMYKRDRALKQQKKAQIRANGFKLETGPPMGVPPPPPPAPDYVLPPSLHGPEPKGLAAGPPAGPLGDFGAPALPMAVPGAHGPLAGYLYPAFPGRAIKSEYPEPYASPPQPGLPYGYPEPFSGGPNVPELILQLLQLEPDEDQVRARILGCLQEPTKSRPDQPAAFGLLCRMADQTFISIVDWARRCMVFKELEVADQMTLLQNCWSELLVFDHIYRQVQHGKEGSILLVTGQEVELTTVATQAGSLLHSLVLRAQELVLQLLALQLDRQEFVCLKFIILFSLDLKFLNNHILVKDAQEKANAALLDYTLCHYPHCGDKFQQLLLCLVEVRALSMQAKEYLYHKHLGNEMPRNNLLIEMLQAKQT
Sequence of Nuclear receptor subfamily 5 group A member 2 (Homo sapiens) (O00482 whole entry, looked up): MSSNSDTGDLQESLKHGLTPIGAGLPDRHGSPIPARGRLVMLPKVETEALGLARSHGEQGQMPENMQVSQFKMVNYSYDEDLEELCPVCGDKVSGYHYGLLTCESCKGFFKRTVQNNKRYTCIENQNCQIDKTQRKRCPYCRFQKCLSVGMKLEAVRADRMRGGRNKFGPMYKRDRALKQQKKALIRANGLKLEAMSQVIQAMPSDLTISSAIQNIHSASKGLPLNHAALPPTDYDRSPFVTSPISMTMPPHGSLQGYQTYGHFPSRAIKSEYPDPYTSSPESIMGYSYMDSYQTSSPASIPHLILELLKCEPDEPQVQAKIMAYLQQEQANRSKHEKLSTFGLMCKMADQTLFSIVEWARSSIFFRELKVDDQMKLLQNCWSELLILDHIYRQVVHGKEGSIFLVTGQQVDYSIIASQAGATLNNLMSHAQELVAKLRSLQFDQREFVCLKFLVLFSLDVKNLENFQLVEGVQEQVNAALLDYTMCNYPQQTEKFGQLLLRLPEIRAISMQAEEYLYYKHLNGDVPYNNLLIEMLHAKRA

On to `O=C(CN1CCN(c2ccc([N+](=O)[O-])cc2)CC1)c1ccccc1`, for which the inhibition was 6.83% in assay [1], 60.3% (active) in assay [2], 48.5% (active) in assay [3] and 9.99% in assay [4].

In the case of `O=C(CN1C(=O)NC2(CCCCCC2)C1=O)Nc1ccc([N+](=O)[O-])cc1`, the inhibition in assay [1] was 25.1%; in assay [2] it was 63.1% (active); in assay [3] it was 59.6% (active); in assay [4], 9.06%.

`CC(C)C(=O)N1CCN(c2ccc(NC(=O)c3ccc([N+](=O)[O-])o3)cc2)CC1`: the inhibition in assay [1] was 8.38%; in assay [2] it was 59.5% (active); in assay [3] it was 60.5% (active); in assay [4], -4.74%.

Take `CCC(C)NC(=O)c1ccc2c(c1)N(Cc1ccccc1)C(=O)CS2` (configuration not stated): the inhibition in assay [1] is 7.12%; in assay [2], 49.2% (active); in assay [3] it was 51.5% (active); in assay [4] it was 3.22%.

Take `Cc1nn(CC(=O)NCCC2=CCCCC2)c(C)c1[N+](=O)[O-]`: the inhibition in assay [1] is 17.5%; in assay [2], 48.9% (active); in assay [3] it was 41.5%; in assay [4], -0.8%.

As for `N#Cc1c(N)c(C#N)c(-c2ccc(O)cc2)c2c1CCCC2`, the inhibition is 6.6% in assay [1], 57.8% (active) in assay [2], 53.8% (active) in assay [3] and 9.21% in assay [4].

For the compound `CCCc1cc(=O)oc2cc(OCC(=O)NCCc3c[nH]c4ccc(OC)cc34)ccc12`, the inhibition in assay [1] was 6.12%; in assay [2] it was 28.9%; in assay [3], 40.4%; in assay [4], -23.9%.

Turning to `O=C(CN1C(=O)NC2(CCCC2)C1=O)NCCc1ccc(F)cc1`, the inhibition in assay [1] was 15.3%; in assay [2], 44.2% (active); in assay [3], 40.8%; in assay [4] it was 5.08%.

For `COc1ccc(N2CC(C(=O)N/N=C/c3ccc(C)cc3)CC2=O)cc1` (configuration not stated), the inhibition is 40.7% (active) in assay [1], 40% in assay [2], 29.4% in assay [3] and 19.5% in assay [4].

In the case of `Cc1cc(Br)ccc1NC(=O)CSc1nnc(CN2CCOCC2)n1C`, the inhibition in assay [1] is 15.4%; in assay [2], 47.8% (active); in assay [3], 42.5%; in assay [4], 0.09%.

Regarding `Cc1ccc(NC(=O)COC(=O)c2cc(=O)c3ccccc3o2)c(Br)c1`, the inhibition in assay [1] was 7.74%; in assay [2], 50.4% (active); in assay [3] it was 51.1% (active); in assay [4], 2.1%.

As for `CC[C@@H](C(=O)[C@@H](C)[C@@H](O)[C@H](C)[C@@H]1O[C@@H]([C@@H](CC)C(=O)O)CC[C@@H]1C)[C@H]1O[C@]2(C=C[C@@H](O)[C@]3(CC[C@@](C)([C@H]4CC[C@](O)(CC)[C@H](C)O4)O3)O2)[C@H](C)C[C@@H]1C`, the inhibition was 87% (active) in assay [1], 103% (active) in assay [2], 92.7% (active) in assay [3] and 92.3% (active) in assay [4].

With `CCOc1ccc(NC(=O)CSc2nnc(CNC(=O)c3cccs3)o2)cc1`, the inhibition in assay [1] is 20%; in assay [2], 60.3% (active); in assay [3] it was 59.6% (active); in assay [4], -0.65%.

For `O=C(Cc1c(Cl)cccc1Cl)Nc1ccncc1`, the inhibition in assay [1] was 16.9%; in assay [2], 53.1% (active); in assay [3], 45.4% (active); in assay [4], -10%.

In the case of `CC(=O)NC12CC3CC(C1)CC(C(=O)Nc1nc4ccc(S(C)(=O)=O)cc4s1)(C3)C2`, the inhibition in assay [1] is 11.2%; in assay [2] it was 50.8% (active); in assay [3], 45.2% (active); in assay [4], -1.09%.

Turning to `O=C(Nc1ccc(Cc2ccncc2)cc1)c1cccc([N+](=O)[O-])c1`, the inhibition is -10.2% in assay [1], 52.4% (active) in assay [2], 51.9% (active) in assay [3] and 0.73% in assay [4].

Turning to `CC(=O)N[C@@H](Cc1c[nH]c2ccccc12)C(=O)OCC(=O)Nc1ccc2c(c1)OCO2`, the inhibition was -1.82% in assay [1], 53.1% (active) in assay [2], 56.8% (active) in assay [3] and -4.65% in assay [4].

As for `CCOc1ccc(S(=O)(=O)Nc2cc(OC)ccc2OC)cc1`, the inhibition in assay [1] was 35.8% (active); in assay [2], 54.4% (active); in assay [3] it was 49.1% (active); in assay [4], 22.6%.
